From PubChem BioAssay (NCI)
Compounds without any hit were thinned out: in the full panel of roughly 83,000, 20% have a hit.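 96-well plates, one dose, 48 hours. Percent growth reported; active if below 10.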 Activity calls are given as the source filed them.

Tests used:
Assay in all cases: NCI-60 one-dose screen, 48 h (100 = growth as untreated, 0 = no growth, -100 = all killed)
Conditions in all cases: 10 µM unless noted
NCI-H23 lung = tested on: NCI-H23 lung
NCI-H226 lung = tested on: NCI-H226 lung
NCI-H322M lung = tested on: NCI-H322M lung
HOP-62 NSCLC = tested on: HOP-62 NSCLC
NCI-H460 lung = tested on: NCI-H460 lung
HOP-92 NSCLC = tested on: HOP-92 NSCLC
NCI-H522 lung = tested on: NCI-H522 lung
A549/ATCC NSCLC = tested on: A549/ATCC NSCLC
786-0 renal = tested on: 786-0 renal
COLO 205 colon = tested on: COLO 205 colon

Measured: growth

COc1ccc2c(c1)/C(=C/c1sc(=S)n(Cc3ccco3)c1O)C=N2
active: NCI-H460 lung 9.07%
inactive: NCI-H23 lung 51% | NCI-H226 lung 71.4% | NCI-H322M lung 89% | HOP-62 NSCLC 39.6% | HOP-92 NSCLC 77.5% | NCI-H522 lung 32.5% | A549/ATCC NSCLC 57.9% | 786-0 renal 46.2%

CC/C=C\C[C@@H](O)C/C=C1/C(=O)C=C[C@H]1C/C=C\CCCC(=O)OC
active: NCI-H226 lung 8.9% | HOP-62 NSCLC -31.6% | NCI-H460 lung -33.2% | NCI-H522 lung -67.7% | A549/ATCC NSCLC -16.6%
inactive: NCI-H23 lung 22.3% | NCI-H322M lung 12% | HOP-92 NSCLC 22.9% | 786-0 renal 30.5%

Nc1nn(C(=O)Nc2ccc(Cc3ccccc3)cc2)c2ccc(Cl)cc12
inactive: NCI-H23 lung 70.1% | NCI-H226 lung 63.5% | NCI-H322M lung 65.9% | HOP-62 NSCLC 67.8% | NCI-H460 lung 28.9% | HOP-92 NSCLC 99.8% | NCI-H522 lung 73.1% | A549/ATCC NSCLC 38.3% | 786-0 renal 64%

CC([C@H]1CCC2C3CCC4C(=O)C(NC=O)=CC[C@]4(C)C3CC[C@@]21C)N(C)C (stereo partly drawn)
active: NCI-H460 lung -4.84% | COLO 205 colon -80.1%
inactive: NCI-H23 lung 44.2% | NCI-H226 lung 88.5% | NCI-H322M lung 30.4% | HOP-62 NSCLC 74.2% | HOP-92 NSCLC 41.7% | NCI-H522 lung 96.1% | A549/ATCC NSCLC 45% | 786-0 renal 46.1%

N#Cc1ccc(NC(=O)c2sc3nc4c(cc3c2N)C(=O)CCC4)cc1
inactive: NCI-H23 lung 106% | NCI-H226 lung 93.7% | NCI-H322M lung 103% | HOP-62 NSCLC 101% | NCI-H460 lung 85.9% | HOP-92 NSCLC 95.6% | NCI-H522 lung 103% | A549/ATCC NSCLC 92.5% | 786-0 renal 97.8%

CCC12CCC[N+]3([O-])CCC4(C(=Nc5ccccc54)C(O)(C(=O)OC)C1)C23 (stereo not drawn)
inactive: NCI-H23 lung 101% | NCI-H226 lung 106% | NCI-H322M lung 103% | HOP-62 NSCLC 94.5% | NCI-H460 lung 111% | HOP-92 NSCLC 94.4% | NCI-H522 lung 115% | A549/ATCC NSCLC 114% | 786-0 renal 106%

COc1cccc(-c2nc(-c3ccc(NC(=O)OC(C)C)cc3)[nH]c2-c2ccnc(Br)c2)c1
active: 786-0 renal 0.518%
inactive: NCI-H23 lung 15.7% | NCI-H226 lung 31.2% | NCI-H322M lung 35.4% | HOP-62 NSCLC 22.7% | NCI-H460 lung 16.7% | HOP-92 NSCLC 40.7% | NCI-H522 lung 26.8% | A549/ATCC NSCLC 29%

O=S(=O)(NCCCNc1cc(-c2c(-c3cccc(O)c3)nc3sccn23)ccn1)c1cccc2ccccc12
inactive: NCI-H23 lung 39.8% | NCI-H226 lung 41.1% | NCI-H322M lung 78.8% | HOP-62 NSCLC 67.2% | NCI-H460 lung 39.7% | HOP-92 NSCLC 97.3% | NCI-H522 lung 51.2% | A549/ATCC NSCLC 58.9% | 786-0 renal 51.2%

Cc1cc(=O)oc2cc(OC(=O)N3CCN(C)CC3)ccc12
inactive: NCI-H23 lung 99.6% | NCI-H226 lung 101% | NCI-H322M lung 105% | HOP-62 NSCLC 104% | NCI-H460 lung 107% | HOP-92 NSCLC 103% | NCI-H522 lung 98.9% | A549/ATCC NSCLC 103% | 786-0 renal 108% | COLO 205 colon 116%

COc1c(C2CC(=O)Nc3c2c(C)nn3-c2nc3ccccc3[nH]2)cc2c(c1OC)OCO2 (stereo not drawn)
inactive: NCI-H23 lung 48.2% | NCI-H226 lung 75.8% | NCI-H322M lung 78.5% | HOP-62 NSCLC 43.4% | NCI-H460 lung 35.6% | HOP-92 NSCLC 70.9% | NCI-H522 lung 53.3% | A549/ATCC NSCLC 35.8% | 786-0 renal 67.6% | COLO 205 colon 84.1%

O=C(Cc1ccc(F)c(Cl)c1)Nc1cc(C2(C(F)(F)F)CC2)nn1CC1CCCCC1
active: NCI-H23 lung -2.27% | NCI-H322M lung 9.83% | HOP-62 NSCLC -8.44% | NCI-H460 lung 3.01% | HOP-92 NSCLC -14.9% | NCI-H522 lung -28.1% | A549/ATCC NSCLC 9.72% | 786-0 renal 9.17% | COLO 205 colon -86.2%
inactive: NCI-H226 lung 14.5%

COc1ccc(/C=N/Nc2cc(=O)[nH]c3ccc(C)cc23)cc1
inactive: NCI-H23 lung 70% | NCI-H226 lung 81.5% | NCI-H322M lung 86.8% | HOP-62 NSCLC 86.3% | NCI-H460 lung 103% | HOP-92 NSCLC 88% | NCI-H522 lung 75.2% | A549/ATCC NSCLC 91.3% | 786-0 renal 105% | COLO 205 colon 106%

COc1cc(C(=O)N/N=C/c2cc3cc(OCc4ccccc4)ccc3nc2OC)cc(OC)c1OC
inactive: NCI-H23 lung 90.2% | NCI-H226 lung 78.4% | NCI-H322M lung 98% | HOP-62 NSCLC 83% | NCI-H460 lung 78.7% | HOP-92 NSCLC 66.7% | NCI-H522 lung 70.2% | A549/ATCC NSCLC 82.2% | 786-0 renal 85.5% | COLO 205 colon 102%

O=C(/C=C/c1cccc2ccccc12)c1ccc(NC(=O)c2ccccc2CN2C(=O)c3ccccc3C2=O)cc1
inactive: NCI-H23 lung 67.3% | NCI-H226 lung 93.4% | NCI-H322M lung 79.7% | HOP-62 NSCLC 94.2% | NCI-H460 lung 79.9% | HOP-92 NSCLC 80.2% | NCI-H522 lung 68.4% | A549/ATCC NSCLC 78.6% | 786-0 renal 97% | COLO 205 colon 101%

COc1ccc(-c2nc3sc(-c4ccc(Cl)cc4)cn3n2)cc1
active: NCI-H460 lung -39.3% | A549/ATCC NSCLC -30.3% | 786-0 renal -75.8%
inactive: NCI-H23 lung 58.5% | NCI-H226 lung 50.1% | NCI-H322M lung 17.8% | HOP-62 NSCLC 39.6% | HOP-92 NSCLC 21.5% | NCI-H522 lung 61% | COLO 205 colon 52.5%

COc1cccc(-c2nn(-c3ccccc3)cc2-c2ccnc(N3CCOCC3)c2)c1
inactive: NCI-H23 lung 82.4% | NCI-H226 lung 93.9% | NCI-H322M lung 98.7% | HOP-62 NSCLC 96.2% | NCI-H460 lung 91.3% | HOP-92 NSCLC 66.3% | NCI-H522 lung 71.4% | A549/ATCC NSCLC 86.8% | 786-0 renal 99% | COLO 205 colon 98.5%

COc1cc(C(=O)c2cnc(-c3c[nH]c4cccc(C)c34)[nH]2)cc(OC)c1OC
active: NCI-H460 lung 3.6% | HOP-92 NSCLC 5.73% | NCI-H522 lung -4.91% | COLO 205 colon -29.3%
inactive: NCI-H23 lung 24% | NCI-H226 lung 57% | NCI-H322M lung 40.3% | HOP-62 NSCLC 36.2% | A549/ATCC NSCLC 20.4% | 786-0 renal 10.4%

NCCNc1nc2ccccc2c2c(=O)c3cccc(F)c3sc12
inactive: NCI-H23 lung 70% | NCI-H226 lung 78.5% | NCI-H322M lung 64.7% | HOP-62 NSCLC 58% | NCI-H460 lung 13.8% | HOP-92 NSCLC 59.9% | NCI-H522 lung 59.2% | A549/ATCC NSCLC 41.1% | 786-0 renal 76.7% | COLO 205 colon 26.6%

COc1ccc(-c2c(C(=O)NS(C)(=O)=O)n(Cc3cccc(C(F)(F)F)c3)c3ccccc23)cc1
inactive: NCI-H23 lung 97.4% | NCI-H226 lung 82.1% | NCI-H322M lung 94.5% | HOP-62 NSCLC 89.4% | NCI-H460 lung 89.7% | HOP-92 NSCLC 62.2% | NCI-H522 lung 80.8% | A549/ATCC NSCLC 88.8% | 786-0 renal 95.3% | COLO 205 colon 105%

Cc1cccc(NCc2cn(-c3ccc(C(=O)O)cc3)nc2-c2ccc(C(=O)O)cc2)n1
inactive: NCI-H23 lung 110% | NCI-H226 lung 99.8% | NCI-H322M lung 105% | HOP-62 NSCLC 104% | NCI-H460 lung 104% | HOP-92 NSCLC 105% | NCI-H522 lung 95.8% | A549/ATCC NSCLC 104% | 786-0 renal 102% | COLO 205 colon 111%

O=C1c2cccc3cccc(c23)C(=O)N1N1C(=O)c2cccc3c(NC4CCCCC4)ccc(c23)C1=O
inactive: NCI-H23 lung 90.4% | NCI-H226 lung 94% | NCI-H322M lung 96.4% | HOP-62 NSCLC 92.6% | NCI-H460 lung 98.8% | HOP-92 NSCLC 79.9% | NCI-H522 lung 88.1% | A549/ATCC NSCLC 94.4% | 786-0 renal 105% | COLO 205 colon 103%

COc1ccc(OC)c(/C=C2\Oc3cc(OCCN4CCC(Cc5ccccc5)CC4)ccc3C2=O)c1
inactive: NCI-H23 lung 88.1% | NCI-H226 lung 91% | NCI-H322M lung 94% | HOP-62 NSCLC 94.4% | NCI-H460 lung 82.2% | HOP-92 NSCLC 55.2% | NCI-H522 lung 86.6% | A549/ATCC NSCLC 92% | 786-0 renal 77.6% | COLO 205 colon 25.3%

CC(C)c1cc(C(C)C)c(S(=O)(=O)Oc2ccc(NC(=O)c3ccc(Cl)cc3)cc2)c(C(C)C)c1
active: NCI-H522 lung 7.91%
inactive: NCI-H23 lung 15.2% | NCI-H226 lung 51.6% | NCI-H322M lung 60.4% | HOP-62 NSCLC 57.9% | NCI-H460 lung 13.4% | HOP-92 NSCLC 19.1% | A549/ATCC NSCLC 27.5% | 786-0 renal 33.8% | COLO 205 colon 32.7%

CCCCCCN1C(=O)/C(=c2\sc3n(c2=O)C2C(NN=3)N(CC)C(=O)N2CC)c2ccccc21 (stereo not drawn)
inactive: NCI-H23 lung 25.6% | NCI-H322M lung 43.5% | HOP-92 NSCLC 37%
active: NCI-H226 lung -5.26% | HOP-62 NSCLC -1.75% | NCI-H460 lung -27.7% | NCI-H522 lung -28.7% | A549/ATCC NSCLC -47.6% | 786-0 renal -67.2% | COLO 205 colon 7.62%

O=C(Cc1ccc(F)c(Cl)c1)Nc1cc(C2(C(F)(F)F)CC2)nn1Cc1ccccc1
active: HOP-62 NSCLC -32.7% | HOP-92 NSCLC -19.5%
inactive: NCI-H23 lung 55.3% | NCI-H226 lung 43.2% | NCI-H322M lung 89.6% | NCI-H460 lung 79% | NCI-H522 lung 58.2% | A549/ATCC NSCLC 60.3% | 786-0 renal 34.6% | COLO 205 colon 66.3%

COc1ccc(-c2cc(-c3ccc(Cl)cc3)c(C#N)c(=O)n2CCCCCC(=O)Nc2ccccc2N)cc1
inactive: NCI-H23 lung 63.1% | NCI-H226 lung 72.9% | NCI-H322M lung 61.4% | HOP-62 NSCLC 41.8% | NCI-H460 lung 26.7% | HOP-92 NSCLC 13% | NCI-H522 lung 33.7% | A549/ATCC NSCLC 35.7% | 786-0 renal 41.5% | COLO 205 colon 10.1%

COc1ccc(C(Cc2ccccc2)NCCN2CCOCC2)cc1 (stereo not drawn)
inactive: NCI-H23 lung 100% | NCI-H226 lung 109% | NCI-H322M lung 95.7% | HOP-62 NSCLC 93.1% | NCI-H460 lung 107% | HOP-92 NSCLC 106% | NCI-H522 lung 71.1% | A549/ATCC NSCLC 97.8% | 786-0 renal 89.4% | COLO 205 colon 96.1%
